Measured values reported in publication PMC7862700, “An all-to-all approach to the identification of sequence-specific readers for epigenetic DNA modifications on cytosine”.

What was measured:
Assay in all cases: DAPPL (digital affinity profiling via proximity ligation, sequencing); 10 mM Tris-HCl pH 7.5, 50 mM NaCl, 1 mM DTT, 4% glycerol, room temperature, 30 min; GST-TFs on glutathione beads, 16-mer random dsDNA library, 0.1% formaldehyde crosslink after washing; high values mean tight binding
Settings in all cases: protein: recombinant; tags: N-terminal GST; dsDNA, one strand shown
ERF = target: T1, ERF (Homo sapiens, UniProt P50548 1-548)
T1 sequence: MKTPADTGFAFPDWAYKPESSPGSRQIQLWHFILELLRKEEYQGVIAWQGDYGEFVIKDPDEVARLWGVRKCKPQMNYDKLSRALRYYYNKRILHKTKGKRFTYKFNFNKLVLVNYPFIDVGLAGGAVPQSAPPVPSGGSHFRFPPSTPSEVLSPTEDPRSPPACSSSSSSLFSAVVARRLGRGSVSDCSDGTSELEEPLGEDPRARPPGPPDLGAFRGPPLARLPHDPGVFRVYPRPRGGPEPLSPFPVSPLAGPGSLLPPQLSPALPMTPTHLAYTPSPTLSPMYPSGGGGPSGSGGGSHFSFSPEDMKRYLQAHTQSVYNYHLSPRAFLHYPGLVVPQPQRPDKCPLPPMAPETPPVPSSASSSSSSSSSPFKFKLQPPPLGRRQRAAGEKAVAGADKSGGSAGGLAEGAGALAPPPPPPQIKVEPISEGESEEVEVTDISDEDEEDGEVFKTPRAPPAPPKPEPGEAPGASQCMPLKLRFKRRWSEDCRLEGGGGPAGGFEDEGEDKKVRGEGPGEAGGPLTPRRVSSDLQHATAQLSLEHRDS
How it was run: (§1)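 Yeast served to express human transcription factors as GST fusions, which were then captured on glutathione beads and labelled with DNA barcodes. Pooled with a tag-only sample, they were incubated with 200 nmole of a 16-mer random double-stranded DNA library for 30 min at room temperature in Tris/NaCl/DTT/glycerol buffer, washed, crosslinked with 0.1% formaldehyde, ligated by proximity, amplified by PCR and sequenced. Dividing each hexamer's read frequency for a factor by its frequency for the tag-only sample gives the binding signal.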

GABPA = target: T2, GABPA (Homo sapiens, UniProt Q06546 1-454)
T2 sequence: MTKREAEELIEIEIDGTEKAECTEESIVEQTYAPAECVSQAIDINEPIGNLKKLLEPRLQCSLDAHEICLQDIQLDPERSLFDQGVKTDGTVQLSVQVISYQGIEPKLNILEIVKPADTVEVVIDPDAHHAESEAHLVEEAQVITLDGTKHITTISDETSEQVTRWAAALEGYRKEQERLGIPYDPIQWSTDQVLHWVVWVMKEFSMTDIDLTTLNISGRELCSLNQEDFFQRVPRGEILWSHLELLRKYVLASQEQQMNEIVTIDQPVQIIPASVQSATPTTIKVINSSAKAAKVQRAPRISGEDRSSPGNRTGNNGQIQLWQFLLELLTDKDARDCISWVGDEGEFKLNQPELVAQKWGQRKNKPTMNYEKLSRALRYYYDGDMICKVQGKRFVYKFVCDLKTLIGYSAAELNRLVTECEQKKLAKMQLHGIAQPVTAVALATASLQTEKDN
How it was run: as §1

ERG = target: T3, ERG (Homo sapiens, UniProt P11308 1-479)
T3 sequence: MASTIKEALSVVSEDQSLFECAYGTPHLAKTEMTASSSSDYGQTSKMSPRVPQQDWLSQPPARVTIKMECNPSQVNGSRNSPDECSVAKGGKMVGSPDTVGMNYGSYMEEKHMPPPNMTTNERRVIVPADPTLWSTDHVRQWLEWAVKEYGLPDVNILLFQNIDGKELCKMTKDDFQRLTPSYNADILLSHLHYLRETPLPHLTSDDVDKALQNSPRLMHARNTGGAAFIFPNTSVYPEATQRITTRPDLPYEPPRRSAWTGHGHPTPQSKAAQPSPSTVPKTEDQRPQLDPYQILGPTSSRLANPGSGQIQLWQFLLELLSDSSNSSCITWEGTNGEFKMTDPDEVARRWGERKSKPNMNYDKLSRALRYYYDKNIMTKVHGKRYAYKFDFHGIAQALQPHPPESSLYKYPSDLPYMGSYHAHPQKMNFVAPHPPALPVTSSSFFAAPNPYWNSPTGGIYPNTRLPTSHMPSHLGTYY
How it was run: as §1

EHF = target: T4, EHF (Homo sapiens, UniProt Q9NZC4 1-300)
T4 sequence: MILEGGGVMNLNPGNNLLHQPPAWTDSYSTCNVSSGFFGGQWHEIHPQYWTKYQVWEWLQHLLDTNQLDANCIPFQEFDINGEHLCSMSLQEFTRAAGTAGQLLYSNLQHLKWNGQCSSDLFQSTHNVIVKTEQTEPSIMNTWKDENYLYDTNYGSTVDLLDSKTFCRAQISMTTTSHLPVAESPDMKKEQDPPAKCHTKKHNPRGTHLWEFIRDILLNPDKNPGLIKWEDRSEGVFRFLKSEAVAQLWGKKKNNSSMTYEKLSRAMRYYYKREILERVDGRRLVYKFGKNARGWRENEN
How it was run: as §1

SPIB = SPIB (Homo sapiens, UniProt Q01892 1-262)
Sequence of SPIB (Q01892 whole entry): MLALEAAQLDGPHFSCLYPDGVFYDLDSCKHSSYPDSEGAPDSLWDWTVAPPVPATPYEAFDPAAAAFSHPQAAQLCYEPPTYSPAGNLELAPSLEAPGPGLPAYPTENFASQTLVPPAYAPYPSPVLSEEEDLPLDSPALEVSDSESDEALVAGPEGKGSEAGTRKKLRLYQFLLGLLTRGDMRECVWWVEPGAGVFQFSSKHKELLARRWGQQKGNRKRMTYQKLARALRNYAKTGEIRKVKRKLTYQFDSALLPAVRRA
How it was run: as §1

SPIC = target: T5, SPIC (Homo sapiens, UniProt Q8N5J4 1-248)
T5 sequence: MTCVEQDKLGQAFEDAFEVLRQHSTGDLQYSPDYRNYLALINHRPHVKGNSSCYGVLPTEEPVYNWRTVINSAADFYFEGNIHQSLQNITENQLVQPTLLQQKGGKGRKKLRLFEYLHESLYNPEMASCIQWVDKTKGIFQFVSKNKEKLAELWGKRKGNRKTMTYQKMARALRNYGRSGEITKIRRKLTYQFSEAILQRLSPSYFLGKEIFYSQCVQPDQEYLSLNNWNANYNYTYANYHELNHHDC
How it was run: as §1

ELF4 = ELF4 (Homo sapiens, UniProt Q99607 1-663)
Sequence of ELF4 (Q99607 whole entry): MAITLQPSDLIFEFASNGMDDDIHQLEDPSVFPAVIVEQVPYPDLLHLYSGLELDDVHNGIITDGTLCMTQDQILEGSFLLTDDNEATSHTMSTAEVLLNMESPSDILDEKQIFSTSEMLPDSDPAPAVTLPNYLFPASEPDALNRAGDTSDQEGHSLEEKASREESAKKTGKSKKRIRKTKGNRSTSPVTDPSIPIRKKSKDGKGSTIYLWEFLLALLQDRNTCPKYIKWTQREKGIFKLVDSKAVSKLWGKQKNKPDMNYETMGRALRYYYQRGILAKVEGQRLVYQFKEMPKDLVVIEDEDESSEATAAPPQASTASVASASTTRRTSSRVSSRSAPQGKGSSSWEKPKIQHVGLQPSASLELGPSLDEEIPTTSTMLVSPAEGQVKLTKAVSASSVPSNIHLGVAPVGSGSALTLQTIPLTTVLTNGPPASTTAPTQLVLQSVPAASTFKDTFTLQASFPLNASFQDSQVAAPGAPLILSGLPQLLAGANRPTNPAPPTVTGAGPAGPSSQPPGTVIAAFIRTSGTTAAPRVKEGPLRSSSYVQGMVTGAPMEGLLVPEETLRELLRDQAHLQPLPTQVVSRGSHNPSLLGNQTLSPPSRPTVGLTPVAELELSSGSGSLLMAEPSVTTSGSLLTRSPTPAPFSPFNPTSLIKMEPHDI
How it was run: as §1

ETV3L = target: T6, ETV3L (Homo sapiens, UniProt Q6ZN32 1-361)
T6 sequence: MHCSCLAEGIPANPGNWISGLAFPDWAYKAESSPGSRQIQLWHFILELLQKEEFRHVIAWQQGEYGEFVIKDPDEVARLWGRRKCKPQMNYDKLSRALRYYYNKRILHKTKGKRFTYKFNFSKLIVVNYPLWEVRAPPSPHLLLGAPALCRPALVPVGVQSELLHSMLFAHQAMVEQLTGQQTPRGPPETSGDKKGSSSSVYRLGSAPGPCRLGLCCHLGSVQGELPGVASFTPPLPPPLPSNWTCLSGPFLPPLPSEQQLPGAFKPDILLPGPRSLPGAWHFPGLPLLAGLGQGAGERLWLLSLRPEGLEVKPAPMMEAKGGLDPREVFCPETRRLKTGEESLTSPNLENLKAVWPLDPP
How it was run: as §1

ETV7 = target: T7, ETV7 (Homo sapiens, UniProt Q9Y603 1-341)
T7 sequence: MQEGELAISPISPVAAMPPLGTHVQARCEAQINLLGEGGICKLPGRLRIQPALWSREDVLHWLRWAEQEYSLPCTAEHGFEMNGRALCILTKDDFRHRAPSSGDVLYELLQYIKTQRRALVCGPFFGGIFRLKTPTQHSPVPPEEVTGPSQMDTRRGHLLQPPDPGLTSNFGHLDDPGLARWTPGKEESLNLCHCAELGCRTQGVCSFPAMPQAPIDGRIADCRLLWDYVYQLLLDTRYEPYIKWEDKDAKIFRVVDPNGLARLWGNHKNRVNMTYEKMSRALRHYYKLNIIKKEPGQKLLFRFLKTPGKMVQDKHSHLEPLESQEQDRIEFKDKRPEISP
How it was run: as §1

ETV3 = target: T8, ETV3 (Homo sapiens, UniProt P41162-2 1-143)
T8 sequence: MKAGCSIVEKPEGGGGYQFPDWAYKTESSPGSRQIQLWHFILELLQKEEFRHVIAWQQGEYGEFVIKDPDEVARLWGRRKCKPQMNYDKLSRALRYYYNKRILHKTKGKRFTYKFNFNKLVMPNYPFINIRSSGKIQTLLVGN
How it was run: as §1

ELK1 = target: T9, ELK1 (Homo sapiens, UniProt P19419 1-428)
T9 sequence: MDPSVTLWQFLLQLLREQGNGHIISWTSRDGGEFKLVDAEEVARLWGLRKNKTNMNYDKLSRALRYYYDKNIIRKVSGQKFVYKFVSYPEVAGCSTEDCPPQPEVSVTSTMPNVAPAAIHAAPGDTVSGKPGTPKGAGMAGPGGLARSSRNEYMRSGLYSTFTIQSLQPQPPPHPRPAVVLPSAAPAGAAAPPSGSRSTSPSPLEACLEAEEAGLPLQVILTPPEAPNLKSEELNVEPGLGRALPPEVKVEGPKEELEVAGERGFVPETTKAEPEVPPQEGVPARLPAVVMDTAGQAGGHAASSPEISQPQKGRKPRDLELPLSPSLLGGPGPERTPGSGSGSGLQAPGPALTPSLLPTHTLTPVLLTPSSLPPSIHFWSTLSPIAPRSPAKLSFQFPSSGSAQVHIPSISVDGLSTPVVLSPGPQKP
How it was run: as §1

ELF1 = ELF1 (Homo sapiens, UniProt P32519 1-619)
Sequence of ELF1 (P32519 whole entry): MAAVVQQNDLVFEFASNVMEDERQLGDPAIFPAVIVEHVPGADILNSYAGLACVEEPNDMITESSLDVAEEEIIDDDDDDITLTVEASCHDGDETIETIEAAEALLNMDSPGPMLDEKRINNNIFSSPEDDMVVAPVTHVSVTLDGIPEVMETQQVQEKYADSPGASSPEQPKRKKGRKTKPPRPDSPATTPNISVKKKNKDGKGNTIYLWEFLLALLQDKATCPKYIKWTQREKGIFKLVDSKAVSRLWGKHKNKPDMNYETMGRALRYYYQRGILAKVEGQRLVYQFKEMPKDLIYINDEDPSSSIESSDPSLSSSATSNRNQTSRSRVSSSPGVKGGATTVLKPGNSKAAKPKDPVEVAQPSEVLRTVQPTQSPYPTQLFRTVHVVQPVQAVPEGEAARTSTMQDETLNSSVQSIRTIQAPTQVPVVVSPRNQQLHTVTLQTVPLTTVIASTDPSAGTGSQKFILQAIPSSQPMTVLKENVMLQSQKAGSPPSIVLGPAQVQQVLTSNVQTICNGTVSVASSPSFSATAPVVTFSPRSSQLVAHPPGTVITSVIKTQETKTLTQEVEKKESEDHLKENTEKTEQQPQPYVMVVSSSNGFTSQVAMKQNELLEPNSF
How it was run: as §1

ELK3 = target: T10, ELK3 (Homo sapiens, UniProt P41970 1-407)
T10 sequence: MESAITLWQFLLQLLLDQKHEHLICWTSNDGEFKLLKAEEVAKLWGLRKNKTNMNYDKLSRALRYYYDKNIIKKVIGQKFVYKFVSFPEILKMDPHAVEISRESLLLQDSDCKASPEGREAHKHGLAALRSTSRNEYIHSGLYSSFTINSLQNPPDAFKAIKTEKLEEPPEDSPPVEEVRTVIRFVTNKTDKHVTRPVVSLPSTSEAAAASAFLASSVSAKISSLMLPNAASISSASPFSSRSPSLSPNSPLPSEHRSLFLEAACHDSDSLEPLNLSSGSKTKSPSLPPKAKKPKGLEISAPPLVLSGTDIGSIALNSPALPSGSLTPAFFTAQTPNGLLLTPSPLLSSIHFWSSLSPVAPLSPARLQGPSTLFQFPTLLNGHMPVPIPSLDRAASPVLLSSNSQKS
How it was run: as §1

ELK4 = target: T11, ELK4 (Homo sapiens, UniProt P28324-2 1-405)
T11 sequence: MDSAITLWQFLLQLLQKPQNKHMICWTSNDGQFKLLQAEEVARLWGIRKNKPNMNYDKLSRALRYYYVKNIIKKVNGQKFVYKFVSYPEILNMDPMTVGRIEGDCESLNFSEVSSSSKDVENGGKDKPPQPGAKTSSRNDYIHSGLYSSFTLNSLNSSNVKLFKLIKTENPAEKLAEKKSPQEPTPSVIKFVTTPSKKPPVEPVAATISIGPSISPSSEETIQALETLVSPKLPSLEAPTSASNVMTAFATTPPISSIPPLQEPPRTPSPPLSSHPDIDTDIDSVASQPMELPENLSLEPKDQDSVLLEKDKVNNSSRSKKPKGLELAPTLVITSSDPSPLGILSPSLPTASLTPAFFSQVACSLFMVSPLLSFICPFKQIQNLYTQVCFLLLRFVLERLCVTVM
How it was run: as §1

ETV6 = ETV6 (Homo sapiens, UniProt P41212 1-452)
Sequence of ETV6 (P41212 whole entry): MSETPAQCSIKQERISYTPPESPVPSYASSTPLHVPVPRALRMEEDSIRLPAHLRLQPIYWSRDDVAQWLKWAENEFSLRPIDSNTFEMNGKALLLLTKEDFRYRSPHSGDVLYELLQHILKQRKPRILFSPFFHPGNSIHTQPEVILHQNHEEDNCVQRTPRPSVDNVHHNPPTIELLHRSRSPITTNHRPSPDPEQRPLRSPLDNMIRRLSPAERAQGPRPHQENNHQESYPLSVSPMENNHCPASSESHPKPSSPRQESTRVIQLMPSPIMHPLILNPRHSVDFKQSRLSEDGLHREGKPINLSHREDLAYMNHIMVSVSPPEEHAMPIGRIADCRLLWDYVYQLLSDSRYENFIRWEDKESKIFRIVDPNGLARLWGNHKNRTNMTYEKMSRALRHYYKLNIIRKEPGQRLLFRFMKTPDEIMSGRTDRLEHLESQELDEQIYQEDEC
How it was run: as §1

ELF3 = target: T12, ELF3 (Homo sapiens, UniProt P78545 1-371)
T12 sequence: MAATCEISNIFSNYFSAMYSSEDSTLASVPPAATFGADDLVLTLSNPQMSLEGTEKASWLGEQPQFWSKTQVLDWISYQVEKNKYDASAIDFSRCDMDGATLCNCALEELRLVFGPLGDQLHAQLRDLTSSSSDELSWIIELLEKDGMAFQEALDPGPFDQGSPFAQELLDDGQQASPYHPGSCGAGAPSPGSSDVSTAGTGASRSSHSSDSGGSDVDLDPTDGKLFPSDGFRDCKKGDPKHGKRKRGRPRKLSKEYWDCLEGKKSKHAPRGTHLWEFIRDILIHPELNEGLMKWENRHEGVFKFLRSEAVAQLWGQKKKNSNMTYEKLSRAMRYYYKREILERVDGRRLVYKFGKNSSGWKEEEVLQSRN
How it was run: as §1

ETV1 = ETV1 (Homo sapiens, UniProt P50549 1-477)
Sequence of ETV1 (P50549 whole entry): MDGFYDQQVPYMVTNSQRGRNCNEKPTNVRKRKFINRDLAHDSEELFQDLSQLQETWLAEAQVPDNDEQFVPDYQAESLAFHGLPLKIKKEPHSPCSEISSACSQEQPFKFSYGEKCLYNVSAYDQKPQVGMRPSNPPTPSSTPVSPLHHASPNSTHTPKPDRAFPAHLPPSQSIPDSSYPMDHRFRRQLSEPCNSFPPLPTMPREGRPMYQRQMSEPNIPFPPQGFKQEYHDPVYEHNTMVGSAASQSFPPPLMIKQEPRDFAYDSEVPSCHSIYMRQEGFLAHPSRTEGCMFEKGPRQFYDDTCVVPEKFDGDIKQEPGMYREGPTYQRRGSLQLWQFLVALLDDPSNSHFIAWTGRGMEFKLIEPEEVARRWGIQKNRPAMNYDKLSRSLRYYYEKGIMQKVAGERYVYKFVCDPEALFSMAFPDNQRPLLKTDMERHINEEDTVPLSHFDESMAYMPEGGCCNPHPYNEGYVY
How it was run: as §1

Row | Sequence | binding signal (ERF) | binding signal (GABPA) | binding signal (ERG) | binding signal (EHF) | binding signal (SPIB) | binding signal (SPIC) | binding signal (ELF4) | binding signal (ETV3L) | binding signal (ETV7) | binding signal (ETV3) | binding signal (ELK1) | binding signal (ELF1) | binding signal (ELK3) | binding signal (ELK4) | binding signal (ETV6) | binding signal (ELF3) | binding signal (ETV1)
1 | CATAAG | 1 fold enrichment (6-mer frequency, TF over GST control) |  |  |  |  |  |  |  |  |  |  |  |  |  |  |  | 
2 | CGGCTG |  | 1.03 fold enrichment (6-mer frequency, TF over GST control) | 1.04 fold enrichment (6-mer frequency, TF over GST control) | 1.05 fold enrichment (6-mer frequency, TF over GST control) | 1.03 fold enrichment (6-mer frequency, TF over GST control) | 1.12 fold enrichment (6-mer frequency, TF over GST control) | 1.12 fold enrichment (6-mer frequency, TF over GST control) | 1.02 fold enrichment (6-mer frequency, TF over GST control) | 1.1 fold enrichment (6-mer frequency, TF over GST control) | 1.01 fold enrichment (6-mer frequency, TF over GST control) |  |  |  |  |  |  | 
3 | CGCCCA | 1.08 fold enrichment (6-mer frequency, TF over GST control) | 1.11 fold enrichment (6-mer frequency, TF over GST control) | 1.06 fold enrichment (6-mer frequency, TF over GST control) |  |  | 1.06 fold enrichment (6-mer frequency, TF over GST control) | 1.04 fold enrichment (6-mer frequency, TF over GST control) |  |  |  | 1.13 fold enrichment (6-mer frequency, TF over GST control) | 1.04 fold enrichment (6-mer frequency, TF over GST control) | 1.04 fold enrichment (6-mer frequency, TF over GST control) | 1.04 fold enrichment (6-mer frequency, TF over GST control) | 1.09 fold enrichment (6-mer frequency, TF over GST control) |  | 
4 | ACACGG |  | 1.05 fold enrichment (6-mer frequency, TF over GST control) |  | 1.05 fold enrichment (6-mer frequency, TF over GST control) | 1.1 fold enrichment (6-mer frequency, TF over GST control) | 1.06 fold enrichment (6-mer frequency, TF over GST control) | 1.05 fold enrichment (6-mer frequency, TF over GST control) | 1.06 fold enrichment (6-mer frequency, TF over GST control) | 1.03 fold enrichment (6-mer frequency, TF over GST control) | 1.13 fold enrichment (6-mer frequency, TF over GST control) | 1.03 fold enrichment (6-mer frequency, TF over GST control) | 1.06 fold enrichment (6-mer frequency, TF over GST control) |  | 1.07 fold enrichment (6-mer frequency, TF over GST control) | 1.06 fold enrichment (6-mer frequency, TF over GST control) | 1.06 fold enrichment (6-mer frequency, TF over GST control) | 1.1 fold enrichment (6-mer frequency, TF over GST control)
